# Autophagy HCS: modulators of autophagy; MEF GFP-LC3 puncta imaging; test concentration mostly 10 µM; calls only at 10 µM (by protocol); hit rate 0.98% among 190,000;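 active = percentage of spot-positive cells more than 3 SD above its plate mean, without a fluorescence outlier flag or 80% toxicity; inconclusive = no clear call, values can overlap the other calls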
# WT yeast gro inh: growth inhibition of WT yeast, mitochondrial fusion screen | mitochondrial fusion phenotypic screen, WT strain | inhibition, % at 10 µM | AID 1362 | hit rate 2.1% among 190,000; in the data active = inhibition above about 58%; tested in S. cerevisiae
# INS promoter inh: TRM-6 insulin promoter activity inhibition; TRM-6 cells (human fetal islet line), insulin promoter-eGFP reporter, imaging; reporter expression induced with tamoxifen; inhibition, % at 2 µM; hit rate 0.9% among 130,000;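 active = inhibition above the mean plus 3 SD, with well images judged a real hit on visual review, cut at about 60% in these data, passing the limit was not always enough; inconclusive = inhibition over the cutoff but images rejected on review; inactive = inhibition not above the cutoff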
# Ins promoter up: MIN6 insulin promoter up-regulation; z-score at 5 µM; hit rate 0.3% among 190,000; AID 1625; MIN6 insulin promoter-GFP reporter, high-content imaging; stronger effect = higher value;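 active = z-score above 3 at 5 µM with at least 500 cells counted in the well; inconclusive = wells under 500 cells, flagged as cytotoxic or low count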
# Lmaj promast: reduces viability of Leishmania major promastigotes; AID 1063; hit rate 9% among 200,000; resazurin fluorescence viability; inhibition, % at 10 µM; in the data active = inhibition above about 50%;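 also: promastigotes grown with compound for 44 hours at 28 °C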
# A number is an active result; i = inactive; ? = inconclusive; nt = no result shown; + = active, no number. Most compounds without a hit are left out; they make up all but 11% or so of the library.
SMILES,Autophagy HCS,WT yeast gro inh,INS promoter inh,Ins promoter up,Lmaj promast
Cc1cc(O)c(/C=N/Nc2ccccc2)c(=O)o1,i,i,i,i,76
COc1cccc(C(=O)N/N=C(/c2ccccc2)c2ccccn2)c1,+,65.7,i,i,99.9
Cc1cccc(NC(=O)C23CCC(C)(C2Br)C3(C)C)c1 (centres undefined),i,i,i,nt,i
CCCCN(C)CC(O)Cn1cc(/C=C/C(=O)c2cccs2)c2ccccc21 (centres undefined),i,i,i,4.8,69
CN(C(=O)COC(=O)c1ccccc1Nc1ccccc1)C1CCS(=O)(=O)C1 (centres undefined),i,i,nt,i,i
CC(CSc1nnnn1-c1ccccc1)Cn1c(N2CCCC2)nc2c1c(=O)[nH]c(=O)n2C (centres undefined),+,i,i,i,i
O=C(NCCCn1ccnc1)c1cc(-c2ccncc2)nc2ccccc12,i,i,nt,i,i
Cc1cccc(C(=O)O/N=C/c2ccc(Br)cc2)c1,i,60,i,i,i
O=[N+]([O-])c1cc(CN2CCOCC2)c2cccnc2c1O,i,i,nt,i,i
COCCSc1ccccc1C(=O)Nc1ccccc1C#N,i,i,nt,i,i
Cc1ccc(OCC(=O)NC2CC(C)(C)NC(C)(C)C2)cc1C,i,i,i,nt,i
O=C(O)/C=C/c1ccc2ccccc2n1,i,i,i,i,i
O=C(CNC(=O)c1ccc(S(=O)(=O)N2CCCC2)cc1)N/N=C/c1c(Cl)cccc1Cl,i,i,i,i,83
CCN1C(=O)C(CC(=O)Nc2c(C)cccc2C)Nc2cc(S(=O)(=O)N(C)C)ccc21 (centres undefined),i,i,nt,i,i
O=C(c1csc(Nc2ccccc2Cl)n1)N1CCCC1,i,69,i,i,i
O=C(NCc1ccccc1Cl)c1ccccc1Oc1ccccc1,i,i,nt,i,i
CCOC(=O)c1sc2nc(C)cc(C)c2c1N,i,i,77,i,i
O=C(N/N=C/c1cccc(Br)c1)c1ccc(Br)cc1,i,i,i,i,i
CCOC(=O)C1=C(c2ccccc2)NC(=S)NC1c1ccc(Cl)c([N+](=O)[O-])c1 (centres undefined),i,i,i,i,58
Fc1ccccc1C1c2cccn2CCN1C(=S)Nc1ccc(Br)cc1 (centres undefined),i,62,nt,i,i
Cc1nnc(SCC(=O)NNC(=O)c2ccccc2)n1-c1ccccc1,i,i,i,i,66
CC1=CC(=O)C(C(C)C)=C/C1=N\OC(=O)c1cccc2nc(C)oc12,i,i,nt,i,95.5
S=C(Nc1ccccc1)N(Cc1ccccc1)Cc1ccncc1,i,i,nt,i,i
O=C(O)c1ccc(N/N=C/c2cccc(F)c2)cc1,i,i,i,i,65
CCOC(=O)C1(CCCc2ccccc2)CCN(Cc2nccn2CC)CC1,i,58.7,nt,i,74.6
SMILES,Autophagy HCS,WT yeast gro inh,INS promoter inh,Ins promoter up,Lmaj promast
O=C(/C=C/c1ccccc1)N1c2ccccc2Sc2ccc(C(F)(F)F)cc21,i,i,i,i,97
COC(=O)/C(=C\c1cc(OC)c(OC)c(OC)c1)c1nc2ccccc2[nH]1,i,i,nt,i,99.5
Cc1ccc(NC(=O)Nc2ccc3c(c2)nc(C)n3C)cc1,i,i,nt,i,i
C=CCCC(=O)Nc1nc(C)c(-c2csc(Nc3cc(Cl)ccc3OC)n2)s1,i,i,i,i,i
CCOC(=O)c1c(NC(NC(C)=O)C(Cl)(Cl)Cl)sc2c1CCCC2 (centres undefined),i,67.5,nt,i,i
CSc1cccc(CN2CCCC(CO)(Cc3cccc(Cl)c3)C2)c1 (centres undefined),i,i,i,i,i
Cc1ccc(CNc2oc(-c3ccco3)nc2S(=O)(=O)c2ccccc2)cc1,i,63.2,i,nt,i
Oc1c(CN2CCCCC2)cc(Br)c2cccnc12,i,i,nt,i,100.5
CC(NCC(O)COCCC12CC3CC(CC(C3)C1)C2)c1ccccc1 (centres undefined),i,75.9,i,i,100.5
COc1ccc(NC(=O)c2ccco2)cc1NC(=O)c1ccc(C)cc1,i,i,i,i,i
O=C(NCc1cccnc1)C1CCC(CNS(=O)(=O)c2cccc3nsnc23)CC1 (centres undefined),nt,nt,nt,i,nt
OCCC1CN(Cc2cccn2-c2ncccn2)CCN1CCc1ccccc1 (centres undefined),i,i,nt,i,i
O=c1c2ccccc2nc(-c2ccc(F)cc2)n1NCc1ccccc1O,i,i,i,i,i
CC1CCCC(NC(=O)COC(=O)Cc2ccsc2)C1C (centres undefined),i,i,i,i,i

# Compound activity as filed in PubChem.
